An excerpt weighted towards active compounds, which were near 12% of everything screened.
CHX counter-1 = counter-screen for Shiga toxin inhibitors: cycloheximide protein synthesis inhibition; cell reporter, cycloheximide protein synthesis inhibition counterscreen; 12% of 300,000 active; AID 2314; max response, %; in the data active = max response mostly above about 13%, no sharp cut-off; inactive = mostly below about 14%; also: read at 38.3 µM for the half of the compounds with a filed dose; 0% is about no effect
Shiga toxin inh = inhibitors of Shiga toxin in Vero cells; Vero cells, Shiga toxin protein synthesis inhibition reporter; inhibition, % at 38.7 µM; 9.2% of 290,000 active; in the data active = inhibition mostly above about 28%, no sharp cut-off; inactive = mostly below about 43%; also: 0% is about no effect
Marburg entry inh = inhibitors of Marburg virus binding or cell entry | Marburg virus pseudotyped entry inhibition, cell reporter | 1.8% of 300,000 active | Potency, µM (top dose mostly 37.8 µM), inactives show top-dose activity change, negative = inhibition, actives largely listed as inhibitors | AID 540276; calls by dose curve; tested in HEK293 cells; also: potency is read from the fitted curve at half-maximal effect; % is scaled to controls: 0 for no effect and ±100 for the full control effect
Lassa entry inh = Lassa virus entry inhibition; 1.2% of 300,000 active; AID 540256; Lassa virus pseudotype entry inhibition, cell reporter; Potency, µM (doses to about 37.9 µM), inactives show top-dose activity change, negative = inhibition, actives largely listed as inhibitors; calls by dose curve; tested in HEK293 cells; also: potency is read from the fitted curve at half-maximal effect; % is scaled to controls: 0 for no effect and ±100 for the full control effect; nearly all actives have a fitted effect of over 50% in size
CHX counter-2 = affects protein synthesis reporter in cycloheximide counter-screen; shares compounds with Shiga toxin inh; Cycloheximide counterscreen, protein synthesis reporter, Shiga toxin assay; Potency, µM (top dose mostly 38.3 µM), without a hit: top-dose activity (activation), hits mostly activators; 3% of 510 active; AID 2318; calls by dose curve; also: potency is read from the fitted curve at half-maximal effect; 0% is about no effect
WI-38 cytotox = counter-screen for perinucleolar compartment inhibitors: WI-38 cytotoxicity; Potency, µM (series often up to 46.1 µM), for inactives: at the top dose activity change, negative = cytotoxicity, hits mostly inhibitors; shares compounds with Marburg entry inh; WI-38 normal lung fibroblasts, ATPLite luminescence ATP viability, 24 h; 120 tested, under 10 active
PNC inh conf = confirmation of perinucleolar compartment assembly inhibitors; AID 2730; shares compounds with Marburg entry inh; Potency, µM (titrated, usually from 46.1 µM), for the others: at the highest dose activity, negative = PNC inhibition, usual class: inhibitors; 50% of 120 active; PC3M PTB-GFP, PNC prevalence imaging, 16 h
PC3M casp3-7 = counter-screen for PNC inhibitors: PC3M caspase 3/7 activation | shares compounds with Marburg entry inh | PC3M-GFP caspase 3/7 activation, luminescence, 24 h | activity change, positive = activation, % at 46.1 µM | 120 tested, under 10 active | AID 2731
The depositor's hits bear a star; ! = not active in a repeat; [ ] = remark or other dose. Unless noted, calls follow the shape of the dose curve; as a rule, active = well fitted curve in the direction sought with a large enough effect; inconclusive = small, poorly fitted or top-dose-only effect, or another doubt; inactive = no such curve, though single readings can be large; an effect the other way counts as inactive or inconclusive.

How did CCOC(=O)N1CCN(S(=O)(=O)c2ccc(C(=O)NNc3nc4c(C)cc(C)cc4s3)cc2)CC1 do in these assays?
CHX counter-1: 5.2; Shiga toxin inh: 42.8*; Marburg entry inh: inconclusive; Lassa entry inh: inconclusive; CHX counter-2: -5.3%

What do the screens show for `CCOC(=O)N1CCN(C(=O)Nc2ccc3nc(C)c(C)nc3c2)CC1`?
CHX counter-1: 5.6; Shiga toxin inh: 136.4*; Marburg entry inh: 10.2%; Lassa entry inh: 3.6%; CHX counter-2: -2.4%

Results for Cc1nn(C2CCCCC2)c(N)c1-c1ccccc1 ?
CHX counter-1: -2.2; Shiga toxin inh: 32.5*; Marburg entry inh: 1.4%; Lassa entry inh: 4.4%; CHX counter-2: 3.4%

How did CCOc1ccc(C(=O)Nc2cccc(-c3nc4cc(Cl)cc(Cl)c4o3)c2)cc1 do in these assays?
Lassa entry inh: -4.3%[46.1 µM]

What do the screens show for `Cc1cccc(C(=O)NC(NCCc2ccccc2)C(Cl)(Cl)Cl)c1` (stereo not drawn)?
CHX counter-1: -5.4; Shiga toxin inh: 108.6*; Marburg entry inh: inconclusive; Lassa entry inh: inconclusive; CHX counter-2: 0.2%

How did Cc1oc(C(C)(C)C)cc1C(=O)NCC(=O)NCC(=O)O do in these assays?
CHX counter-1: 2.0; Shiga toxin inh: 49.8*; Marburg entry inh: -3.0%; Lassa entry inh: -24.7%; CHX counter-2: -3.5%

How did CCN(c1ccccc1)S(=O)(=O)c1ccc2c(c1)C(C)(C)C(=O)N2C do in these assays?
CHX counter-1: 0.9; Shiga toxin inh: -4.3

Results for O=C(COc1ccc([N+](=O)[O-])cc1)NCC(c1cccs1)N1CCOCC1 (stereo not drawn) ?
Marburg entry inh: 2.0%[46.1 µM]; Lassa entry inh: 14.2%

What do the screens show for `O=C(Nc1cccc(C(F)(F)F)c1)C1CCN(S(=O)(=O)c2cccnc2)CC1`?
CHX counter-1: -1.4; Shiga toxin inh: -10.0

Results for O=C(CCSc1ccccc1)Nc1nc2c(s1)COc1ccccc1-2 ?
CHX counter-1: -0.9; Shiga toxin inh: 12.2

What do the screens show for `Cc1ccc(N(CC(=O)NCc2ccco2)C(=O)CCC(=O)Nc2nccs2)c(C)c1`?
CHX counter-1: 9.4; Shiga toxin inh: 27.2*; Marburg entry inh: -4.4%[46.1 µM]; Lassa entry inh: inconclusive; CHX counter-2: -1.2%

Results for C=CCNC(=S)N1CCN(c2cc3c(cc2F)c(=O)c(C(=O)O)cn3CC)CC1 ?
CHX counter-1: -1.9; Shiga toxin inh: -7.6; Marburg entry inh: 16.9%[46.1 µM]; Lassa entry inh: 14.7%

How did COc1ccc(C2=NN3C(=O)c4c(ccc(OC)c4OC)C3C2)cc1 (stereo not drawn) do in these assays?
CHX counter-1: 12.4; Shiga toxin inh: -10.1; Marburg entry inh: 6.8%; Lassa entry inh: 2.8%

What do the screens show for `Nc1ccc(C(=O)NC2CCSc3ccccc32)cc1[N+](=O)[O-]` (stereo not drawn)?
CHX counter-1: 18.2; Shiga toxin inh: 28.0*; Marburg entry inh: 0.8%[46.1 µM]; Lassa entry inh: 24.4%[46.1 µM]; CHX counter-2: inconclusive

Results for CCCCN(C(=O)Nc1ccc(Cl)cc1)C1CCN(C(C)=O)CC1 ?
CHX counter-1: 6.0; Shiga toxin inh: -15.0; Marburg entry inh: 5.8%; Lassa entry inh: inconclusive; WI-38 cytotox: 4.1%; PNC inh conf: -11.0%; PC3M casp3-7: -0.8

Results for O=C(NC1CCCCC1)c1cccc(S(=O)(=O)N2CCCCC2)c1 ?
CHX counter-1: -1.7; Shiga toxin inh: 71.2*; Marburg entry inh: 3.0%[46.1 µM]; Lassa entry inh: 4.4%[46.1 µM]; CHX counter-2: -4.3%

What do the screens show for `Cc1ccc(C(C)C)c(OCc2ccc(C(=O)N/N=C/c3ccc(O)cc3O)cc2)c1`?
CHX counter-1: 9.7; Shiga toxin inh: 15.4; Marburg entry inh: 6.31µM*; Lassa entry inh: inconclusive; WI-38 cytotox: -6.7%; PNC inh conf: inconclusive; PC3M casp3-7: -1.9

What do the screens show for `CC(C)(C)c1nc(SCC(=O)Nc2nc3c(s2)CCCC3)c2ccccc2n1`?
CHX counter-1: -2.0; Shiga toxin inh: 4.2; Marburg entry inh: 1.03µM*; Lassa entry inh: 1.03µM*; WI-38 cytotox: -5.1%; PNC inh conf: 7.08µM*; PC3M casp3-7: -11.0

How did CC(=O)Nc1ccc(NS(=O)(=O)c2cccc3nonc23)cc1 do in these assays?
CHX counter-1: -4.3; Shiga toxin inh: 14.8; Marburg entry inh: 0.5%[46.1 µM]; Lassa entry inh: 1.8%[46.1 µM]

Results for CCc1ccc(CN2CCN(C(=O)c3ccco3)CC2)cc1 ?
CHX counter-1: 12.1; Shiga toxin inh: 14.6; Marburg entry inh: 14.0%[46.1 µM]; Lassa entry inh: -29.6%[46.1 µM]

What do the screens show for `COc1ccccc1CN(C)S(=O)(=O)c1cccs1`?
CHX counter-1: 5.6; Shiga toxin inh: 68.6*; Marburg entry inh: 6.9%[46.1 µM]; Lassa entry inh: 5.1%[46.1 µM]; CHX counter-2: 3.2%

How did COc1ccc(C2C(C#N)=C(C)NC3=C2C(=O)CC(C)(C)C3)c(OC)c1 (stereo not drawn) do in these assays?
CHX counter-1: -3.0; Shiga toxin inh: 43.4*; Marburg entry inh: -25.9%; Lassa entry inh: 2.5%; CHX counter-2: -1.9%

What do the screens show for `CCN(C(=O)COC(=O)/C=C/c1cccc(Br)c1)C1CCS(=O)(=O)C1` (stereo not drawn)?
CHX counter-1: -3.7; Shiga toxin inh: -3.3; Marburg entry inh: inconclusive; Lassa entry inh: 1.8%

What do the screens show for `CC(C)CCNC(=O)C(C)N(Cc1ccc(F)cc1)C(=O)c1ccc(CN2CCCCC2)o1` (stereo not drawn)?
CHX counter-1: 1.8; Shiga toxin inh: -3.1; Marburg entry inh: -5.7%; Lassa entry inh: -9.4%

Results for COc1ccc(/C=C/c2nnc(NC(=O)CSc3ccc(Cl)cc3)s2)cc1 ?
CHX counter-1: 8.3; Shiga toxin inh: 37.3*; Marburg entry inh: -7.0%; Lassa entry inh: -21.5%; CHX counter-2: inconclusive

Results for CC(=O)Nc1ccc(/C=C(\C#N)C(=O)NC2CCCCC2C)cc1 (stereo not drawn) ?
CHX counter-1: 6.0; Shiga toxin inh: -10.4; Marburg entry inh: 17.8%[46.1 µM]; Lassa entry inh: -0.3%[46.1 µM]

What do the screens show for `CCCn1nnc(NC(=O)COc2ccc(C3CCCCC3)cc2)n1`?
CHX counter-1: -4.0; Shiga toxin inh: 75.4*; Marburg entry inh: -5.2%; Lassa entry inh: -18.0%; CHX counter-2: -0.5%

Results for Cc1ccccc1C(=O)Nc1ccc(CN2CCOCC2)cc1 ?
CHX counter-1: 7.9; Shiga toxin inh: 2.0

Results for Cc1ccc(Oc2nn[nH]n2)cc1 ?
CHX counter-1: -1.8; Shiga toxin inh: 46.9*; Marburg entry inh: 2.4%; Lassa entry inh: -18.9%[14.3 µM]; CHX counter-2: 1.6%

How did O=C(Cc1cccs1)Nc1nc2c(s1)CCCC2 do in these assays?
CHX counter-1: 53.9*; Shiga toxin inh: 131.9*; Marburg entry inh: 0.58µM*; Lassa entry inh: 2.59µM*; WI-38 cytotox: 7.6%; PNC inh conf: 8.91µM*; PC3M casp3-7: -17.3

What do the screens show for `COc1cc2c(cc1OC)CN(CC(=O)Nc1ccc(Cl)c(S(=O)(=O)N(C)C)c1)CC2`?
CHX counter-1: 7.2; Shiga toxin inh: 23.6

Screens: PubChem, National Center for Advancing Translational Sciences (NCATS)
